PI4K2A inh: PI4K2A (human) kinase inhibition. Q9BTU6. purified PI4K2A, ADP-Glo luminescence, 1 h; stronger effect = lower value. activity change, negative = inhibition, % at 76.9 µM. 420,000 compounds, 0.13% hits. AID 1346378; in the data active = activity change below about -50%; inconclusive = mostly about -30% to -49%;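 note: -100% = wells without enzyme as full effect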
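In this quantitative HTS, ADP production by PI4K2A was quantified luminescently after 1 h at ambient temperature; 100 microM adenosine served as plate-quality control.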
PI5P4Ka inh: blocks human PI5P4K alpha kinase activity; max response, %; 330,000 compounds, 1.2% hits; PI5P4Kalpha enzyme, ADP-Glo luminescence, 60 min; stronger effect = lower value; P48426; active = max response of -50% or lower; inconclusive = between -30% and -50%; inactive = -30% or higher; note: value at the top dose of about 77 µM
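ADP-Glo luminescence end-point after a 60 min room-temperature kinase reaction. PI5P4Kalpha and substrate in HEPES pH 7.4 buffer with EGTA, 0.1% CHAPS and 5% DMSO; ATP at 5 microM final.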
Tb PFK block: blocks T. brucei phosphofructokinase. T. brucei PFK, ADP-Glo luminescence. 330,000 compounds, 0.17% hits. Potency, µM (titrated, usually from 57.5 µM), without a hit: at the top dose activity, negative = inhibition, usual class: inhibitors;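 note: potency is the fitted concentration of half-maximal effect; 0% = uninhibited 1x PFK enzyme wells and -100% = no-enzyme wells; nearly all actives have a fitted effect of over 60% in size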
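1.25 nM PFK with 0.5 mM F6P and 0.1 mM ATP in 0.1 M TEA pH 8.0, 5 mM MgCl2, incubated 45 min at room temperature; ADP measured by ADP-Glo luminescence; compounds titrated up to 57 uM.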
Tb PGK inh: T. brucei PGK inhibition. P07378. PGK/GAPDH coupled, Kinase-Glo luminescence, 60 min. Potency, µM (doses to about 57.5 µM), inactives show at the top dose activity change, negative = inhibition, usual class: inhibitors. 380,000 compounds, 0.043% hits; note: potency is the fitted concentration of half-maximal effect; nearly all actives have a fitted effect of over 60% in size
Target sequence (P07378 whole entry, looked up): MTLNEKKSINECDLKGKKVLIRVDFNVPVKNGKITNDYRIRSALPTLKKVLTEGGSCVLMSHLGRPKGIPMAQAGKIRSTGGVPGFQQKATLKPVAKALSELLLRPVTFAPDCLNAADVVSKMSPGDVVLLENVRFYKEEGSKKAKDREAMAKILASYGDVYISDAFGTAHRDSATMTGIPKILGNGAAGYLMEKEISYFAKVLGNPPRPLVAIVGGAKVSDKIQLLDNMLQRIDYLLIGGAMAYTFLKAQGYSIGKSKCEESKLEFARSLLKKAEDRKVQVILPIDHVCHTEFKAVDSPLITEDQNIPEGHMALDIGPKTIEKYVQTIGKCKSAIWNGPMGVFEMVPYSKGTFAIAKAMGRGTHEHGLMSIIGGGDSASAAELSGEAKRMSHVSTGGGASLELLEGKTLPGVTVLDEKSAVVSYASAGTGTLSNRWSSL
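Luminescent ATP detection (Kinase-Glo Plus) follows a 60-minute room-temperature incubation, with wells lacking PGK as controls. Buffer: 100 mM TEA (pH 7.6), 5 mM MgCl2, 0.01% Tween-20. Coupling enzyme GAPDH (100 nM final) supplies unstable 1,3-BPG in-well.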
Pin1 inh: blocks the human prolyl isomerase Pin1 | Q13526 | Potency, µM (titrated, usually from 115 µM), for the others: at the highest dose activity, negative = inhibition, actives largely listed as inhibitors | 390,000 compounds, 0.009% hits | Pin1 FP peptide displacement, HiFluor488, 10 min; active = well fitted inhibition curve with a large enough effect in the polarisation, with a control signal flat, not every such curve was filed as active; inconclusive = small, poorly fitted or top-dose-only effect, or effect the other way, or a change in a side signal; inactive = no such curve, though single readings can be large or run the other way; the % refers to the polarisation; note: potency is the fitted concentration of half-maximal effect
Target sequence (Q13526 whole entry, looked up): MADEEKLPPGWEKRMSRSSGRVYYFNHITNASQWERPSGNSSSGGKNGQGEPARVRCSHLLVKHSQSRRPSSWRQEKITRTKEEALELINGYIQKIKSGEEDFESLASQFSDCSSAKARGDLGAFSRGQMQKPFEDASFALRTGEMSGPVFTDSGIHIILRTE
Starred values were filed as active, the others as inactive; i = inactive; ? = inconclusive; . = no result given. Shown is part of a subset that was picked to be rich in hits. Unless noted, calls come from the whole dose curve; as a rule, active = well fitted curve in the direction sought with a large enough effect; inconclusive = small, poorly fitted or top-dose-only effect, or another doubt; inactive = no such curve, though single readings can be large; an effect the other way counts as inactive or inconclusive. Unless noted, % is set by controls: 0 for no effect and ±100 for the full control effect.

SMILES	PI4K2A inh	PI5P4Ka inh	Tb PFK block	Tb PGK inh	Pin1 inh
O=C1c2ccccc2C(=O)N1CCc1csc(NNc2nc(CCN3C(=O)c4ccccc4C3=O)cs2)n1	-5	-69*	1%	-5%	?
O=[S+]([O-])(/C=C/c1nc(Nc2cc(F)cc(F)c2)c2ncn(CC(F)F)c2n1)c1ccccc1	.	.	.	.	0%
N#Cc1cc([N+](=O)[O-])c2sc(C(N)=O)[n+]([O-])c2c1	-10	.	.	.	.
COC(=O)c1cc2c(ccn2-c2ccc(F)cc2)n1Cc1ccc(OC)cc1	-2	11	5%	-9%	-4%
COc1ccc(C2Nc3ccccc3C(=O)N2Cc2ccccc2Cl)cc1COc1ccc(NC(C)=O)cc1 (stereo not drawn)	.	.	.	.	-3%
Oc1ccc(NCc2ccccc2OCc2ccc(Cl)cc2)cc1	-53*	.	.	8%	?
O=C(Nc1ccccc1)N1CCCC2CCCCC21 (stereo not drawn)	1	-4	2%	0%	1%
O=C1C(=Cc2ccccc2O)SC(=S)N1CCCN1CCOCC1	-4	-69*	.	-9%	.
Oc1ccc(NCc2ccccc2OCc2ccccc2)cc1	?	-19	-8%	-9%	?
COCCn1c(SCC(=O)N2CCCCC2)nc2ccccc2c1=O	-65*	.	23%	i	6%
Cc1ccc(C)n1-c1ccc(C(=O)NCc2ccncc2)cc1	-6	-7	0%	-1%	-5%
COc1ccc(-n2cnc3c(c2=N)C(c2cccc(OC)c2)c2c(ccc4ccccc24)O3)cc1 (stereo not drawn)	.	.	.	.	15%
Cc1ccc(C)c(N2CCN(C(=O)C3CCCN(S(=O)(=O)c4cccc5nsnc45)C3)CC2)c1 (stereo not drawn)	-3	.	.	i	16%
O=C1c2ccccc2C(=O)N1c1cccc2ncccc12	.	.	.	.	-12%
Brc1ccc(-c2cn3nc4c(nc3n2)CCCC4)cc1	-2	-13	0%	-9%	?
COc1ccc(NC(=O)CC(C)=O)c(OC)c1	5	-64*	-2%	-6%	0%
Cc1cccc2c(N=NC(=O)c3ccc(NS(=O)(=O)c4cccs4)cc3)c(O)[nH]c12	-3	-77*	20%	?	.
Nc1ncnc2c1ncn2C1CCCC1	-65*	-2	-9%	4%	3%
Cc1ccc(C)n1-c1sccc1C(=O)O	-27	-83*	?	?	.
CCOC(=O)c1sc(NC(=O)CSc2n[nH]c(-c3ccccc3)n2)c(C#N)c1C	-6	-55*	-19%	1%	15%
CC1(C)Cc2c(C#N)c(N3CCN(C(=O)c4ccccc4Cl)CC3)nc(-c3ccco3)c2CS1	-53*	-85*	-2%	-1%	?
O=C(COc1ccc(Br)cc1)N/N=C1/SCC(=O)N1Cc1ccco1	3	-67*	4%	13%	-10%
COc1ccc(/C=C2/C(=O)N(c3nc4ccccc4s3)N=C2CSc2ccc(Cl)cc2)cc1	-13	-72*	10%	i	?
CCCCn1c(=O)[nH]c(=O)c2c1nc(CN1C(=O)c3ccccc3S1(=O)=O)n2CCC	-7	-3	1%	-4%	-3%
COc1ccc(C2Nc3ccccc3C(=O)N2Cc2ccccc2)cc1COc1cccc(C)c1 (stereo not drawn)	.	.	.	.	26%
SMILES	PI4K2A inh	PI5P4Ka inh	Tb PFK block	Tb PGK inh	Pin1 inh
Nn1cnnc1N/N=C/c1ccc(Cl)c([N+](=O)[O-])c1	-52*	-9	-7%	-1%	3%
CC1(C)[C@@H](O)CC[C@]2(C)C3C(O)C=C4[C@H]5C[C@@](C)(CO)CC[C@]5(C)CC[C@]4(C)[C@]3(C)CC[C@@H]12 (stereo partly drawn)	1	-62*	-7%	4%	?
COc1ccc(S[C@]2(C(=O)N(C)C)CC(=O)N(S(=O)(=O)c3ccc(F)cc3)[C@@H]2c2ccc(OC)cc2)cc1	-4	.	.	.	.
O=C(CNS(=O)(=O)c1c(Cl)cccc1Cl)OCC(=O)c1ccc[nH]1	-6	-51*	-8%	-13%	-125%
CCC[C@H]1[C@@H](NC(=O)C#Cc2ccccc2)CC[C@@]23CCCN2C(=O)CCC[C@@H]13	-2	.	.	.	.
Cc1ccc2[nH]c(O)c(N=NC(=O)c3ccc(NS(=O)(=O)c4cccs4)cc3)c2c1	-4	-56*	8%	-4%	?
Cc1n[nH]c2c([N+](=O)[O-])c(=O)[nH]c(=O)n12	2	-67*	.	2%	0%
O=C(c1ccc(F)cc1F)N(Cc1ccccn1)CC1CCCO1 (stereo not drawn)	7	.	.	.	.
Cc1ccc(N/N=C(\C#N)C(N)=S)cc1C	-2	-51*	1%	-9%	-1%
COc1ccc(/C=C2/C(=O)N(c3cccc(F)c3)N=C2C)c(OC)c1	-51*	6	1%	-2%	-8%
Cc1cc(NC(=O)CSCC(=O)OCC(=O)Nc2ccc(OC(F)F)cc2)no1	1	0	7%	-9%	-2%
O=[S+]([O-])(c1ccc(N2CCOCC2)nc1)N1CCN([S+](=O)([O-])c2c(F)cccc2F)CC1	.	.	.	.	-4%
O=C1NC(=Nc2cccc(O)c2)S/C1=C\c1cccnc1	-7	-60*	0%	-9%	30%
C[C@@H](O)[C@H](N)C(=O)O	i	.	.	.	.
O=Cc1coc2ccc3ccccc3c2c1=O	-13	-86*	-1%	?	-13%
CCOC(=O)Cc1nc(N2CCN(C(=O)C3CCCO3)CC2)c2c(C)c(C(=O)OCC)sc2n1 (stereo not drawn)	-3	.	.	.	.
Cc1ccc(/C=C/C(=O)O)cc1S(=O)(=O)N1CCc2ccccc21	3	-76*	-6%	-2%	-19%
C=CCn1c(SCC(=O)NC2CCS(=O)(=O)C2)nc2scc(C3CC3)c2c1=O (stereo not drawn)	-2	.	2%	-2%	17%
CC(=O)N(c1onc(C)c1C)S(=O)(=O)c1ccc(N)cc1	0	.	.	.	.
COc1ccc(-c2noc(C3CCCN(C(=O)NC4CCC(C)CC4)C3)n2)cc1 (stereo not drawn)	-3	.	.	.	.
CC(C)(C)NC(=O)CC1C[C@H](C(=O)N2CCCCC2)[C@@]2(C)c3[nH]c4ccccc4c3CCN2C1=O (stereo partly drawn)	-59*	0	0%	-3%	4%
COCCn1c(=S)[nH]c2cc(C(=O)N(CCO)Cc3ccccc3)ccc2c1=O	8	-4	0%	-3%	6%
O=c1[nH]c(/C=C\c2cccnc2)c([N+](=O)[O-])c(=O)[nH]1	-3	?	19%	-12%	0%
N#C/C(=C\c1cccc(Oc2ccccc2)c1)C(=O)N1CCOCC1	34	1	7%	-1%	-7%
